# KKLEB cytotox: reduces viability of KKLEB cystic fibrosis airway cells; KKLEB CF airway cells viability, ATPlite luminescence, overnight; stronger effect = lower value; cells stimulated with P. aeruginosa culture filtrate; hit rate 0.36% among 360,000; activity change (cytotoxicity), % at 5 µM;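 active means corrected activity change at or below -50% at 5 µM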
# HIF-2a inh: blocks HIF-2a reporter activity; 786-0 RCC cells HIF-2a reporter, luciferase luminescence, overnight; inhibition, % at 18.8 µM; AID 624352; hit rate 0.72% among 360,000;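 active means inhibition of the luminescence signal of 40% or more relative to plate controls, in a single-dose primary screen at 18.75 µM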
# TRPM1 prom inh: inhibitors of MITF-driven TRPM1 promoter in melanoma cells; SK-MEL-5 TRPM1 promoter luciferase, 24 h; hit rate 0.83% among 330,000; AID 488899; inhibition, % at 12.5 µM;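 active means mean inhibition across replicates of 60% or more, whatever share of single replicates reaches that level; inconclusive means some that reach 60%, reason not given; inactive means mean inhibition across replicates below 60%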
# Peg3 prom inh: reduces Peg3 promoter-driven luciferase expression in HeLa; HeLa PEG-Prom luciferase reporter, luminescence, overnight; hit rate 1.7% among 360,000; inhibition, % at 20 µM; AID 588405;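 active means inhibition of at least 50% at 20 µM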
# CF NFkB block: inhibitors of cystic fibrosis induced NF-kB | KKLEB NF-kB-GFP reporter, PAF-induced, GFP fluorescence overnight | inhibition, % at 5 µM | hit rate 0.86% among 360,000;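 active means at least 50% inhibition at 5 µM, scaled per plate between neutral and stimulator controls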;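 further: PAF is a Pseudomonas aeruginosa culture filtrate used as stimulus; plate controls were PAF-stimulated DMSO wells for no effect and unstimulated DMSO wells for full effect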
# EBV LMP1 NFkB: reduces LMP1-driven NF-kappaB luciferase signal. LMP1-induced NF-kappaB luciferase reporter cells, luminescence. inhibition, % at 12.5 µM. hit rate 0.69% among 350,000. AID 504558; in the data active means inhibition above about 41%; inconclusive means no clear call, values can overlap the other calls;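 further: 0% = neutral control wells and 100% = reference inhibitor control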
# CF NFkB conf: confirmation of cystic fibrosis induced NF-kB inhibitors. shares compounds with CF NFkB block. KKLEB CF airway cells, PAF-induced NF-kB-GFP fluorescence, overnight. inhibition, % at 5 µM. hit rate 64% among 1,300. AID 602472; in the data active means inhibition above about 40%;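 further: stimulus PAF is a Pseudomonas aeruginosa filtrate and not platelet activating factor; plate controls were DMSO wells with stimulus for no effect and unstimulated DMSO wells for full effect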
# Mdm2-MdmX confirm: Mdm2/MdmX (human) interaction inhibition, confirmed. shares compounds with HIF-2a inh. inhibition, % at 8 µM. hit rate 99% among 740. AID 504601. SaOS-2 split-luciferase Mdm2/MdmX complementation, luminescence;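 active means mean inhibition of the luminescence signal across two replicates at or above 26 percent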
# Target sequence (O15151 whole entry, looked up): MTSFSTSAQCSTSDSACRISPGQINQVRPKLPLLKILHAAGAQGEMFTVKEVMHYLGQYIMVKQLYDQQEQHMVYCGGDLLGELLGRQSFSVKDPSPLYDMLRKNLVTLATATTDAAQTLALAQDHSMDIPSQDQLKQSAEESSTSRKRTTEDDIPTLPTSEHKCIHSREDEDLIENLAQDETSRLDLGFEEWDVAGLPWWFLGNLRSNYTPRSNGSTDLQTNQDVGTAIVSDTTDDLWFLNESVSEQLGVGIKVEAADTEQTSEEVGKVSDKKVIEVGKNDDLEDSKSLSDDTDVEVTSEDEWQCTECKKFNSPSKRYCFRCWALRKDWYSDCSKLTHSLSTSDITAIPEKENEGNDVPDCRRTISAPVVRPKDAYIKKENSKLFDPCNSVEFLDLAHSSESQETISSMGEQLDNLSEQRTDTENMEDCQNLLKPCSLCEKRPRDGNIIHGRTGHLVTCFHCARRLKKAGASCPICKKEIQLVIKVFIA
# Target sequence (Q00987 whole entry, looked up): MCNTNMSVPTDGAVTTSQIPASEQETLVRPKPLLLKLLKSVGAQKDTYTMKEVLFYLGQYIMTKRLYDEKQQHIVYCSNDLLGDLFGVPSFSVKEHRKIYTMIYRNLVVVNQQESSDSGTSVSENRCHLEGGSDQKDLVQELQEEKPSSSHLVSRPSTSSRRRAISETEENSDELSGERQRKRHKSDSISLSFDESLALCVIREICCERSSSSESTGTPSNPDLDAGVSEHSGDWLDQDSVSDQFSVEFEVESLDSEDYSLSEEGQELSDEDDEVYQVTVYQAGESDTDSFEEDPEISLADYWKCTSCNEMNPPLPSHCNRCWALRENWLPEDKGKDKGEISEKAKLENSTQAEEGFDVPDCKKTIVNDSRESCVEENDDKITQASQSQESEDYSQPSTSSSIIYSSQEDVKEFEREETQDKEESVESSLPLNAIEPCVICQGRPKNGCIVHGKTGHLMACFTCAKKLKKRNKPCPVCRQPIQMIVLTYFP
# HIF-2a conf: HIF-2a inhibition, single concentration confirmation. 786-0 RCC cells, HIF-2a luciferase reporter luminescence, overnight. hit rate 56% among 1,800. shares compounds with HIF-2a inh. AID 651580. inhibition, % at 18.8 µM;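 active means mean inhibition across four replicates of at least 40 percent at the single tested concentration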
# HIF-1a cs: counter-screen for HIF-2a inhibitors: HIF-1a inhibition in MiaPaCa-2 cells. shares compounds with HIF-2a inh. MiaPaCa-2 HIF-1a luciferase reporter, desferoxamine, overnight. inhibition, % at 18.8 µM. hit rate 72% among 1,800;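 active means mean inhibition of the reporter signal across four replicates at the single tested dose of 50% or more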
# An asterisk follows results filed as active; ? = inconclusive; . = no result given. Shown are actives, neighbours in structure and some others; about 3% of the full set was active somewhere.
SMILES,KKLEB cytotox,HIF-2a inh,TRPM1 prom inh,Peg3 prom inh,CF NFkB block,EBV LMP1 NFkB,Mdm2-MdmX confirm,HIF-2a conf,HIF-1a cs,others
COc1ccc(CN2CCC2(C)C(=O)NCCc2c[nH]c3ccccc23)c2ccccc12 (configuration not stated),1.5,14.7,.,13.0,15.3,.,.,.,.,
COc1cccc2c(SCC(=O)N/N=C/c3ccccc3)cc(C)nc12,-29.0,31.3,16.7,27.4,54.5*,22.9,.,.,.,CF NFkB conf=60.6*
COc1ccc(OC)c(CN2C(=O)c3ccccc3C2c2nnnn2Cc2ccccc2)c1 (configuration not stated),.,-0.7,.,.,.,.,.,.,.,
O=C(NCCc1ccccc1)c1coc(=O)c(Br)c1,4.3,8.9,-4.4,106.8*,69.0*,.,.,.,.,CF NFkB conf=75.7*
O=C(NC1CCCCC1)C(c1ccncc1)N(Cc1ccc(F)cc1)C(=O)c1ccccn1 (configuration not stated),16.6,17.8,-3.1,9.2,-17.3,0.2,.,.,.,
Cc1ccc(C(C)C)c(OCc2ccc(-c3nnco3)cc2)c1,2.3,69.1*,-2.1,-48.3,15.0,0.3,.,70.9*,-44.8,
CCOCCCNC(=O)c1ccc(CN2CCc3ccccc3C2)cc1,-5.6,-5.3,.,1.5,3.5,7.6,.,.,.,
FC(F)(F)c1nnc2c(Sc3ccc(Cl)cc3)nc3ccccc3n12,-16.8,41.5*,78.5*,67.3*,103.6*,-49.7,.,9.6,45.7,CF NFkB conf=101.1*
O=C(N/N=C/c1ccccc1)c1ccc2c(c1)OCO2,5.2,-126.3,-42.2,-105.9,-9.6,6.3,.,.,.,
O=C(OCc1cn([C@H]2C[C@H](c3ccccc3)N(Cc3cccs3)C[C@@H]2O)nn1)c1ccccc1,2.3,9.1,.,-5.5,-15.7,-0.7,.,.,.,
CCc1nc2ccc(C(=O)N3CCCCC3)cn2c1N(C)CCCc1ccccc1,-12.5,18.0,.,-0.9,12.5,.,.,.,.,
CC(=O)Nc1ccc(-c2ccnc3c2CC(C(=O)NCc2ccco2)O3)cc1 (configuration not stated),-44.3,26.9,.,-16.1,60.0*,.,.,.,.,CF NFkB conf=60.9*
Cc1cccc(-n2c(SCc3ccc([N+](=O)[O-])cc3)nnc2-c2c[nH]c3ccccc23)c1,-40.3,17.8,9.9,19.7,51.3*,12.4,.,.,.,CF NFkB conf=20.9
COc1ccc(C(=O)/C=C/C(=O)N(CC(=O)NC2CCCCC2)Cc2cccs2)c(O)c1,-15.9,95.4*,104.9*,104.8*,35.4,58.7*,.,95.1*,100.6*,
CCOC(=O)C1=CCC(c2ccc(C#N)cc2)N(S(=O)(=O)c2ccc(C)cc2)C1 (configuration not stated),-11.9,7.3,.,5.1,1.9,.,.,.,.,
C[C@@H]1CN([C@H](C)CO)C(=O)CCCn2cc(nn2)CO[C@H]1CN(C)C(=O)Nc1ccc(F)cc1,4.4,6.0,.,-6.9,2.4,-2.3,.,.,.,
CCOC(=O)C1=CCN(S(=O)(=O)c2ccccc2)C1c1ccccc1 (configuration not stated),-4.6,3.2,.,12.3,-11.9,.,.,.,.,
NC(=O)c1ccc(=O)n(Cc2ccc(Cl)cc2Cl)c1,9.0,-25.0,-1.0,-5.1,0.2,4.0,.,.,.,
CCC(=O)NC(c1cccc([N+](=O)[O-])c1)c1c(OC(C)=O)ccc2ccccc12 (configuration not stated),1.5,6.6,6.6,18.6,10.8,-5.8,.,.,.,
CC1CCC/C=C/C(=O)c2c(O)cc(O)cc2CC(=O)O1 (configuration not stated),-5.3,90.8*,91.6*,105.9*,82.4*,-18.7,103.5*,79.6*,101.9*,CF NFkB conf=36.3
Cc1ccccc1-c1cc2nc(Oc3cccc4ccccc34)n(C)c(=O)c2s1,-7.7,-35.6,.,-19.0,7.6,.,.,.,.,
COc1ccc(/C=C/C(O)=C2/C(=O)N(C)C3(C)CC2c2ccccc2O3)cc1 (configuration not stated),-6.5,54.5*,19.8,29.3,6.9,1.1,.,-4.5,53.5*,
COc1ccc([C@H]2CC(=O)C=C(c3ccc(OC)c(OC)c3)C2)cc1,-17.2,-62.4,-41.2,-49.9,56.7*,0.9,.,.,.,CF NFkB conf=35.8
FC(F)Sc1ccc(NC(=S)NCC2CCCCC2)cc1,-39.1,-164.2,-17.4,-74.9,50.0*,-30.4,.,.,.,CF NFkB conf=61.0*
CCOC(=O)COc1ccc2ccccc2c1/C=C/[N+](=O)[O-],-23.4,90.2*,82.9*,107.0*,62.3*,11.8,.,85.8*,104.4*,CF NFkB conf=106.7*
SMILES,KKLEB cytotox,HIF-2a inh,TRPM1 prom inh,Peg3 prom inh,CF NFkB block,EBV LMP1 NFkB,Mdm2-MdmX confirm,HIF-2a conf,HIF-1a cs,others
C=C1C(=O)[C@]23C[C@H]1CC[C@H]2[C@]1(C)[C@@H](OC(C)=O)CC[C@@](C)(C(=O)O)[C@H]1C[C@@H]3O,-18.7,29.6,.,92.7*,92.5*,.,.,.,.,CF NFkB conf=92.6*
Cc1oc(-c2cccc(Cl)c2)nc1CN1CCC(C(=O)NCCCN2CC(C)CC(C)C2)CC1 (configuration not stated),-3.3,1.4,96.2*,91.6*,-6.5,-33.1,103.5*,.,.,
CNc1ccc2ncc(-c3cccc(C(=O)N(C)C)c3)n2n1,-10.9,8.9,.,23.1,85.6*,.,.,.,.,CF NFkB conf=98.4*
O=C(CCn1cnc(-c2ccccc2)c1-c1ccccc1)N/N=C/c1ccc(O)cc1,-1.7,2.8,8.9,24.1,5.9,-4.8,.,.,.,
CCOC(=O)C1Nc2ccc(C(F)(F)F)cc2C2c3ccccc3CC12 (configuration not stated),-9.4,-1.7,-0.5,-21.3,-20.7,4.7,65.8*,.,.,
COc1ccc(-n2c(O)c(/C=N/NS(=O)(=O)c3ccc(C)cc3)c3ccccc3c2=O)cc1OC,-4.2,11.9,3.3,2.5,-25.4,3.1,.,.,.,
O=C(COC(=O)c1ccccc1C(=O)c1ccc(Cl)c([N+](=O)[O-])c1)NC1CCCCCC1,-27.1,92.8*,99.8*,104.3*,86.1*,86.6*,103.5*,-1.1,105.6*,CF NFkB conf=105.8*
O=C(Nc1ccc(Oc2ccc(NC(=O)Nc3ccc([N+](=O)[O-])cc3)cc2)cc1)Nc1ccc([N+](=O)[O-])cc1,1.2,-3.4,26.2,46.3,52.5*,25.0,.,.,.,CF NFkB conf=61.3*
C[C@@H]1CN([C@@H](C)CO)C(=O)c2cc(Br)cnc2O[C@H]1CN(C)C(=O)C1CC1,4.0,12.7,.,-3.3,-2.1,-2.5,.,.,.,
O=c1nc2n(CCO)c3ccccc3cc-2c(=O)[nH]1,10.7,9.8,6.0,10.6,-39.0,-8.6,.,.,.,
C[C@H](CO)N1C[C@H](C)[C@@H](CN(C)S(C)(=O)=O)Oc2c(NC(=O)Nc3ccc4c(c3)OCO4)cccc2C1=O,-11.1,-21.3,-11.5,-26.3,-25.2,-3.5,.,.,.,
O=C(CC(=O)c1cc(Cl)ccc1O)c1ccccc1,0.5,-294.1,-16.2,-195.1,-28.0,7.2,.,.,.,
Cc1cc(C)c(C#N)c(SCC(=O)c2ccc(Cl)cc2Cl)n1,-5.1,-15.8,3.1,60.0*,71.6*,27.9,.,.,.,CF NFkB conf=67.2*

# Screening data as filed in PubChem BioAssay.
